Source: PubChem (several laboratories)
PG9 binder: binds the HIV-1 gp120 antibody PG9; TR-FRET gp120-PG9 antibody binding; AID 624416; hit rate 0.43% among 360,000; inhibition, % at 6.7 µM; in the data active means inhibition above about 8.5%
SMARCA2 act: activators of SMARCA2 function. MG213 cells, MMTV-luciferase reporter, dexamethasone, overnight. activation, % at 9.1 µM. hit rate 1% among 370,000; in the data active means activation above about 7.8%;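 further: 0% = vehicle wells and 100% = reference activator wells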
AI-2 QS modul: modulates the Vibrio harveyi AI-2 quorum sensing system; activity change, % at 7.5 µM; hit rate 0.4% among 300,000; Vibrio harveyi JMH597 AI-2 luminescence/OD600 ratio, 9 h; stronger effect = lower value; strain lacks LuxN and CqsS sensors; 0 = neutral-control median; in the data active means activity change below about -75%, passing the limit was not always enough;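 further: luminescence divided by OD600 gain over 9 h not by final OD600 alone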
HSP90 refold inh: inhibitors of HSP90 luciferase refolding in rabbit reticulocyte lysate; luciferase refolding luminescence, 3 h; inhibition, % at 5.6 µM; hit rate 0.91% among 290,000; AID 1789;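 active means inhibition above the screen-wide mean plus 3 SD, computed separately per campaign, cut at about 16% in these data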;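 further: 0% = DMSO wells and 100% = 60 µM geldanamycin wells; inhibitors lower the luminescence because luciferase stays unfolded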
HSF1 inh: HSF1 inhibition; hit rate 0.77% among 300,000; activity change, negative = inhibition, % at 7.5 µM (by protocol); AID 2098; NIH3T3-HGL HSE-luciferase, MG132-induced, luminescence 8 h; stronger effect = lower value;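 active means more than half of replicate wells show activity change below -50%, luminescence cut by over half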;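 further: luciferase reports HSF-1 transcriptional activity via heat shock element; 0% = median of DMSO wells and -100% = zero luminescence signal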
GAA850 FXN act: frataxin GAA850 promoter activation | AID 540364 | activation, % at 6 µM | hit rate 0.56% among 360,000 | HEK293 lucGAA850 FXN promoter luciferase reporter, 24 h; percent of 10 µM SAHA response;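 active means activation above the average of all compounds screened plus 3 SD, cutoff fixed separately per campaign, cut at about 7.5% in these data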;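 further: 0% = DMSO wells and 100% = 10 µM SAHA wells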
HSP90 inh confirm: HSP90 inhibition, confirmation assay | shares compounds with HSP90 refold inh | rabbit reticulocyte lysate, luciferase refolding luminescence, 3 h | inhibition, % at 5.9 µM | hit rate 64% among 2,300 | AID 1846; in the data active means inhibition above about 18%;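 further: 0% = vehicle wells and 100% = reference inhibitor wells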
FLuc counter: firefly luciferase inhibition, HSP90 counter-screen; shares compounds with HSP90 refold inh; purified native firefly luciferase, luminescence; inhibition, % at 5.9 µM; hit rate 48% among 2,300;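 active means inhibition above the mean inhibition of all tested sample wells plus 3 SD, cut at about 10% in these data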;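 further: 0% = DMSO with luciferase and 100% = wells lacking luciferase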
Target sequence (P08659 whole entry, looked up): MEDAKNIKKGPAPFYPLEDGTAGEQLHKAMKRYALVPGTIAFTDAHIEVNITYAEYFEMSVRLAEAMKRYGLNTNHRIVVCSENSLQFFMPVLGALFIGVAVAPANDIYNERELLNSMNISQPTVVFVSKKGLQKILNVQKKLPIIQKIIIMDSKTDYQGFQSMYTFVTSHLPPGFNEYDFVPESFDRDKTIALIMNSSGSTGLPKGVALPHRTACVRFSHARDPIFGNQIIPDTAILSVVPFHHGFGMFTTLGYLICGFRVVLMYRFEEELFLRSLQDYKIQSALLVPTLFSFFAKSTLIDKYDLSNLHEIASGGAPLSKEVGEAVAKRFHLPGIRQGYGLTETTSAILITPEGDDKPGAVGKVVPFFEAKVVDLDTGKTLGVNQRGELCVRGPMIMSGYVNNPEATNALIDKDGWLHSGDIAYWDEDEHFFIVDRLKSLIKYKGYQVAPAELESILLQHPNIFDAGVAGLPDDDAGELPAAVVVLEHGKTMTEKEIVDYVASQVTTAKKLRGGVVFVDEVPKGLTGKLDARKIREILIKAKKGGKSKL
An asterisk follows results filed as active; x = no result given. Shown are actives, neighbours in structure and some others; about 3.4% of the full set was active somewhere.

SMILES	PG9 binder	SMARCA2 act	AI-2 QS modul	HSP90 refold inh	HSF1 inh	GAA850 FXN act	HSP90 inh confirm	FLuc counter
Cc1ccc(NC(=O)c2ccc3c(c2)OCCO3)cc1	-1	0	10	20*	7	-1	51*	45*
CCc1cc2c(-n3nc(C)cc3C)ncnc2s1	0	0	12	39*	-4	4	-2	-2
CCc1ccc(NC(=O)c2cnn3ccccc23)cc1	0	-6	12	65*	-32	-6	78*	71*
CC(C)Cc1cc(C(=O)Nc2cccc(O)c2)no1	-1	4	-28	39*	8	1	71*	65*
O=C(CSc1nnc(-c2n[nH]c3ccccc23)n1-c1ccccc1)Nc1cccc(Cl)c1	2	4	19	2	22	7	x	x
COc1ccc2nc(SCC(=O)N3CC(=O)Nc4ccccc43)c(C#N)cc2c1	0	3	14	-4	0	-4	x	x
COc1ccc(/C=C/c2nc3ccccc3c(=O)o2)cc1	2	-6	8	79*	-59*	-14	87*	14*
CCOc1cc(CN2CCN(CCc3ccccc3)C(CCO)C2)ccc1OC (stereo unspecified)	1	-2	6	27*	-8	2	-3	-6
O=C1C2C3CCC(C3)C2C(=O)N1CNc1ccccc1 (stereo unspecified)	0	1	15	-1	-4	-1	x	x
COc1ccc(O)c(C(=O)CC(=O)c2ccc(F)cc2)c1	0	1	47	21*	25	-1	21*	-4
CCCCC(=O)Nc1ccc(N2CCN(S(C)(=O)=O)CC2)cc1	-2	-1	3	-2	8	3	x	x
Cc1nnc(SCC(=O)Nc2ncc3c(n2)CC(c2ccccc2)CC3=O)s1 (stereo unspecified)	0	-1	21	35*	7	-1	-3	-6
CCNC(=S)NNC(=O)c1cc(-c2ccc(OCC)cc2)nc2ccccc12	1	7	31	50*	-41	3	74*	25*
CCC(=O)c1ccc(OCC(O)CN2CCN(c3ccccn3)CC2)cc1 (stereo unspecified)	-2	-1	-2	-1	5	-1	x	x
Cc1cccc([C@@H]2[C@@H]3C(=O)N(Cc4ccccc4)C(=O)[C@@H]3[C@]3(Cc4ccc(Cl)cc4)C(=O)N(c4ccc(Br)cc4)C(=O)N23)c1	0	0	23	27*	2	-4	12	-7
Cc1ccc(-c2cc(-c3nnc(SCC(=O)N4c5ccccc5Sc5ccccc54)n3N)[nH]n2)cc1	x	-6	x	x	x	x	x	x
CN(C)CCNC(=O)c1ccc2nc([C@@H]3O[C@H](CO)[C@H](O)[C@H](O)[C@H]3O)[nH]c2c1	1	-3	x	x	x	0	x	x
CCOC(=O)/C(C#N)=C\c1cc(C)n(-c2ccccc2)c1C	-2	0	15	50*	-63*	-9	63*	62*
O=C(NCc1ccccc1)NC1CCCCC1	0	1	-70	-3	-1	4	x	x
CCN(CC)CCOC(=O)c1ccc(NC(=O)/C=C/c2cccs2)cc1	-3	-2	21	27*	-18	0	6	-7
COc1ccc(C(=O)Nc2cccc(/C=C/c3nc4ccccc4c(=O)[nH]3)c2)cc1	-1	0	15	28*	-27	-3	10	-9
COC(=O)[C@]12C[C@H](CC(=O)N3CCSCC3)C(=O)N(Cc3ccc4c(c3)OCO4)C1=C[C@H](COCc1ccccc1)O[C@@H]2C	-1	-6	x	x	x	x	x	x
CC(C)(C)C(=O)Nc1ccc(/C=C/C(=O)c2ccco2)cc1	-2	2	7	26*	-25	4	40*	50*
O=C(COC(=O)/C=C/c1c(F)cccc1Cl)NCC1CCCO1 (stereo unspecified)	0	-1	x	x	x	2	x	x
COc1cc(C=C2C(=O)c3ccccc3C2=O)cc(OC)c1OC	0	2	9	21*	-6	0	-6	-8
COC(=O)[C@]12C[C@H](CC(=O)NCc3ccc(C)o3)C(=O)N(Cc3ccco3)C1=C[C@H](C(C)(C)C)O[C@@H]2C	x	-1	x	x	x	x	x	x
CCCCn1c(SC(C)C(N)=O)nc2cc(C(=O)OC)ccc2c1=O (stereo unspecified)	-2	4	12	28*	-4	1	-2	-6
